The source made the active and inactive calls. The rule behind the calls is not given here. A value given as a limit tells only on which side of the number the result lay.
Potency is the fitted concentration of half-maximal effect.

This experiment concerns HIV-1 nucleocapsid protein NCp7 (binding to TG oligonucleotide). Description: HIV Nucleocapsid (AID 346).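 Note: potency is for inhibitors that block NC binding and lower polarization.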 Conditions: HIV-1 NC / fluorescein-TGTGTGTG probe, fluorescence polarization. The method, boiled down: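 Reagents dispensed (10 nM TG4xF, 100 nM HIV-1 NC), plates spun, compounds pin-transferred, then incubated 1 hr at room temperature before FP imaging. Buffer: Hepes pH 7.5, 250mM NaCl, 1uM ZnCl2, 100 uM TCEP, 5 mM 2-mercaptoethanol.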
In general terms: Fluorescence polarisation rises when a labelled molecule tumbles more slowly, as on binding a larger partner.
On to `O=c1c(-c2cccs2)nc2cnc(N3CCNCC3)nc2n1-c1ccccc1`, for which the Potency was 12.2 µM (inactive). The result for `Cc1cccc(CNc2ccnc(-c3ccoc3)n2)c1` reads > 20 µM (inactive). With `Cc1noc(C)c1C(=O)N1CCC2(CCCN(C(c3ccccc3)c3ccccc3)C2)CC1` the figure was > 20 µM (inactive).

In the case of `CN1CCN(c2ncc3nc(-c4ccccc4)c(=O)n(Cc4cccs4)c3n2)CC1`, the Potency is > 20 µM (inactive). The result for `COc1cccc(-c2ccc3ncnc(N4CCNCC4)c3c2)c1` reads > 20 µM (inactive); that for `O=C(c1cccc(F)c1)N1CCC[C@@]2(CCN(c3ccncc3)C2)C1`, > 20 µM (inactive); that for `O=c1c(-c2cccs2)nc2cnc(Oc3cccc(Cl)c3)nc2n1C[C@H]1CCCO1`, > 20 µM (inactive). As to `c1cncc(CNc2ccnc(-c3cccnc3)n2)c1`, the Potency is > 20 µM (inactive). With `CCNc1ncc2nc(-c3ccccc3)c(=O)n(C3CC3)c2n1` the figure was > 20 µM (inactive); with `COc1cccc(Cn2c(=O)c(-c3cccs3)nc3cnc(OC)nc32)c1`, > 20 µM (inactive). The result for `COc1ccc(-c2nc3cnc(N4CCOCC4)nc3n(Cc3cccc(OC)c3)c2=O)cc1` reads > 20 µM (inactive). `c1cc(NC2CC2)nc(-c2ccoc2)n1`: the Potency is > 20 µM (inactive). The result for `COCC(=O)N1CCC2(CCCN(C(=O)Nc3cccc(C#N)c3)C2)CC1` reads > 20 µM (inactive); that for `CN(C)c1ccc(-c2cc(NCc3ccccc3)ncn2)cc1`, > 20 µM (inactive); that for `CCNc1ncc2nc(-c3ccc(OC)cc3)c(=O)n(Cc3cccc(OC)c3)c2n1`, 4.61 µM (active).

Values taken from PubChem BioAssay (NCATS).
